# MITF primary: human MITF inhibition, primary screen | O75030 | AlphaScreen MITF homodimerization, bead proximity signal | inhibition, % at 2.6 µM | 650,000 tested, 0.91% active | AID 1259374; in the data active = inhibition above about 50%;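 also: 0% = vehicle wells with protein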
# TEAD-YAP block: TEAD-YAP interaction inhibition | HEK-TIYL cells, TEAD-Gal4/YAP UAS-luciferase luminescence | inhibition, % at 9.12 µM | 640,000 tested, 1.4% active; in the data active = inhibition above about 32%;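 also: 0% = median of test compound wells and 100% = reference inhibitor wells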
# FBW7 act: human FBW7 E3 ligase activation, primary screen; Q969H0; AlphaScreen FBW7–phospho-cyclin E peptide binding, activator screen; normalized activity (activation), % at 26.1 µM; 650,000 tested, 0.13% active; in the data active = normalized activity above about 1.9%;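 also: purified mutant Fbw7 with reduced substrate affinity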
# Target sequence (Q969H0 whole entry, looked up): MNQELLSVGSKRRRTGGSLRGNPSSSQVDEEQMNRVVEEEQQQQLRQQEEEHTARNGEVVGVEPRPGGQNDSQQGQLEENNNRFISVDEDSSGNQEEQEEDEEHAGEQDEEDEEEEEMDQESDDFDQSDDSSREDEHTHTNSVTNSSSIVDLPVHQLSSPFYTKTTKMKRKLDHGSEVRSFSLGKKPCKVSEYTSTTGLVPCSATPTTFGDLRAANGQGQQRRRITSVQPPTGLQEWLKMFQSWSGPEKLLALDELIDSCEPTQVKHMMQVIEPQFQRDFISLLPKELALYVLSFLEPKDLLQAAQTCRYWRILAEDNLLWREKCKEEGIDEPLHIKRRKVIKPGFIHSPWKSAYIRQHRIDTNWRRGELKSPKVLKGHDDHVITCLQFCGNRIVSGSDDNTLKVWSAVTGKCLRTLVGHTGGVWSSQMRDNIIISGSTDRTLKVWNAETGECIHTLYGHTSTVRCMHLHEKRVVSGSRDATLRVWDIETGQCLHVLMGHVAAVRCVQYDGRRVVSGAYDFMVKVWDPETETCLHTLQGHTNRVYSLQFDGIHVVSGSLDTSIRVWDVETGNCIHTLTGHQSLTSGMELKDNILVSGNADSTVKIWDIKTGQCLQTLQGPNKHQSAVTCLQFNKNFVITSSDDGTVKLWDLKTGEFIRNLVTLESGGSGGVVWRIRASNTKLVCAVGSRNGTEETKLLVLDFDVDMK
# GPR151 activ: human GPR151 activation | Q8TDV0 | PathHunter beta-arrestin GPR151 cells, luminescence | activation, % at 11.2 µM | 650,000 tested, 1% active; in the data active = activation above about 4.9%;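 also: 0% = median of compound wells and 100% = cells with positive control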
# GPR151 confirm: confirmation of human GPR151 activators; 6,700 tested, under 10 active; AID 1508609; shares compounds with GPR151 activ; activation, % at 11.2 µM; GPR151 PathHunter beta-arrestin cells, luminescence, 90 min; % of EA-reagent control over plate median;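 active = mean percent activation across replicates above the confirmation screen cutoff of 4.91%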
# GPR119 counter: GPR119 activation, counter-screen for GPR151 activators | shares compounds with GPR151 activ | GPR119 PathHunter beta-arrestin cells, luminescence, 90 min; 0 = compound-well median, 100 = enzyme-acceptor control | activation, % at 11.2 µM | 6,700 tested, 0.3% active;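 active = mean percent activation in the counterscreen above 29.09%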;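 also: counterscreen on off-target GPR119 to flag nonselective hits from the GPR151 activator screen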
# An asterisk follows results filed as active; / = not tested or not shown. Most compounds without a hit are left out; they make up all but 3.5% or so of the library.
SMILES,MITF primary,TEAD-YAP block,FBW7 act,GPR151 activ,GPR151 confirm,GPR119 counter
NNC(=O)CSc1nc2cccnc2s1,-15,2,-1,5.1*,0,6
O=C1/C(=C/c2cccnc2)CC/C1=C\c1cccnc1,1,16,0,6.5*,1,4
COc1ccc(C(N)=O)cc1NC(=O)CC(O)(C(F)(F)F)C(F)(F)F,48,-10,0,7.3*,0,-11
CCN(CC)c1ncnc2sc(C(=O)Nc3ccc(C)c(F)c3)c(C)c12,12,1,0,9.1*,-1,1
COc1ccc(CNc2ncnc3c2cnn3-c2cccc(C)c2)cc1,5,-12,0,5.2*,0,-5
Cc1cc(NCc2cccc(C(F)(F)F)c2)nc(N2CCc3ccccc3C2)n1,-2,2,0,2,/,/
CCCCCC(=O)Nc1ccc(N2CCN(CC)CC2)cc1,7,-14,0,11*,0,0
C=C(C)C(=O)Nc1ccc(Cc2ccc(NC(=O)C(=C)C)c(O)c2)cc1O,23,-7,0,0,/,/
CN1C(=O)NC(c2ccccc2Cl)C2=C1CC(C)(C)CC2=O (stereo not drawn),-3,4,0,5.7*,1,-3
CCC(=O)Nc1nc(-c2ccccc2OC)cs1,1,-18,0,0,/,/
c1ccc(Oc2nc(NC3CC3)c3ncn(-c4ccsc4)c3n2)cc1,-9,88*,0,6.6*,4,46*
Cc1cccc(C2N(Cc3ccccc3)CCCN2Cc2ccccc2)n1,4,-6,0,5.4*,0,-4
COc1ccc(CCn2c(=O)c(C#N)cc3c(=O)n4cccc(C)c4nc32)cc1OC,-5,-13,0,7.4*,1,16
CCOc1ccc(C2NC(=O)c3[nH]nc(-c4ccccc4)c32)cc1 (stereo not drawn),7,-15,0,1,/,/
CN(C)N1C(N)=C(C#N)C(c2c(F)cccc2Cl)C2=C1CCCC2=O (stereo not drawn),-2,8,0,1,/,/
CCN1CCC(N(Cc2ccco2)C(=O)NC2CCCC2)CC1,-6,-1,0,5.0*,1,-4
Cn1c(C(=O)N2CCN(c3ccc(F)cc3)CC2)cc2c(=O)n3ccccc3nc21,-1,1,0,5.6*,1,8
CCC(NC(=O)Cn1nnnc1CN1CCC(C)CC1)c1ccc(F)cc1 (stereo not drawn),1,1,0,5.6*,0,-2
Fc1ccccc1C1C=C(c2ccc(Br)cc2)Nc2nc3ccccc3n21 (stereo not drawn),-4,-86,0,0,/,/
CCOC(=O)C1=C(CC)NC2=C(C(=O)CC(C)(C)C2)C1c1cccc([N+](=O)[O-])c1 (stereo not drawn),6,10,0,0,/,/
O=C(COC(=O)CCS(=O)(=O)c1ccccc1Cl)NC(=O)NCc1ccco1,-2,2,0,6.4*,2,0
CCn1c(N)c(C(=O)N2CCCCC2)sc1=S,10,0,0,5.4*,0,0
CC1=C/C(=C\c2c(O)n(-c3cccc(C)c3)c(=O)[nH]c2=O)C(C)=N1,-8,2,0,1,/,/
CCOC(=O)c1ccc(NC(=O)CC2S/C(=N/N=C/c3ccco3)NC2=O)cc1 (stereo not drawn),15,0,0,-1,/,/
COc1cc(OC)cc(-c2nc(=S)[nH][nH]2)c1,-6,11,0,6.8*,1,10
Cc1ncc(CO)c(/C=N/NC(=O)c2ccccc2O)c1O,49,-3,-2,3,/,/
COc1ccc(C(=O)CN2CCN(c3ccccc3F)CC2)cc1OC,7,10,0,1,/,/
Cc1cc(C(C)(C)C)oc1C(=O)N1CCNCC1,8,11,1,3,/,/
O=C(NCCc1ccc(O)cc1)c1cccc(N2CCC(N3CCOCC3)CC2)n1,2,4,0,5.6*,-1,-15
COc1ccc(-c2noc(CN(C)Cc3ccncc3C)n2)c(OC)c1OC,7,4,0,15*,0,10
